Bioassay records as filed in PubChem.
Shown are actives, neighbours in structure and some others; about 8.1% of the full set was active somewhere.
PINK1 expr mod – A Quantitative High throughput Screen to Identify Chemical Modulators of PINK1 Expression; PINK1 immunofluorescence, high-content cytometry, 24 h; Potency, µM (top dose mostly 76.6 µM), inactives show at the top dose activation (PINK1 increase), usual class: activators; 410,000 compounds, 0.2% hits; AID 624263, 2012; active = well fitted activation curve with a large enough effect; inconclusive = small, poorly fitted or top-dose-only effect; cell line not stated here; note: % of control where 0% means no effect; nearly all actives have a fitted effect of over 65% in size
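PINK1 protein level read as immunofluorescence by microplate cytometer in a fixed, stained stable cell line after 24 h exposure to five compound concentrations, with CCCP as control.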
Sfp PPTase inh – qHTS Assay for Inhibitors of Bacillus subtilis Sfp phosphopantetheinyl transferase (PPTase); 310,000 compounds, 3.5% hits; Biochemical Sfp PPTase activity, qHTS; Potency, µM, for the others: largest response in the series, negative = inhibition, hits mostly inhibitors;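 note: the enzyme is Sfp with the accession as filed and its product quenches rhodamine fluorescence; 0% = enzyme reaction without inhibitor and -100% = no enzyme wells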
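After 15 min at room temperature with compound, 15 nM Sfp received 5 uM rhodamine-CoA plus 12.5 uM BHQ-2-ybbR (50 mM Hepes pH 7.6, 10 mM MgCl2). Rate came from the fluorescence difference over 30 min, ex 525/em 598 nm.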
Gal4-VP16 FLuc – VP16 counterscreen qHTS for inhibitors of ROR gamma transcriptional activity | Potency, µM (series often up to 53.6 µM), for the others: top-dose activity, negative = inhibition, actives largely listed as inhibitors | AID 2546, 2010 | Drosophila S2 Gal4-VP16 UAS-luciferase, luminescence, 20 h | 310,000 compounds, 3.5% hits;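 note: Gal4-VP16 expression switched on by copper sulfate through the metallothionein promoter; % is set by controls: 0 for no effect and ±100 for the full control effect; nearly all actives have a fitted effect of over 50% in size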
RORg inh – qHTS for inhibitors of ROR gamma transcriptional activity; Drosophila S2 Gal4-RORgamma UAS-luciferase reporter, 20 h; Potency, µM (doses to about 53.6 µM), for the others: at the top dose activity change, negative = inhibition, most hits filed as inhibitors; 310,000 compounds, 5.4% hits; AID 2551, 2010; note: % is set by controls: 0 for no effect and ±100 for the full control effect; nearly all actives have a fitted effect of over 60% in size
Target sequence (P51450 whole entry, looked up, the tested form may be a part): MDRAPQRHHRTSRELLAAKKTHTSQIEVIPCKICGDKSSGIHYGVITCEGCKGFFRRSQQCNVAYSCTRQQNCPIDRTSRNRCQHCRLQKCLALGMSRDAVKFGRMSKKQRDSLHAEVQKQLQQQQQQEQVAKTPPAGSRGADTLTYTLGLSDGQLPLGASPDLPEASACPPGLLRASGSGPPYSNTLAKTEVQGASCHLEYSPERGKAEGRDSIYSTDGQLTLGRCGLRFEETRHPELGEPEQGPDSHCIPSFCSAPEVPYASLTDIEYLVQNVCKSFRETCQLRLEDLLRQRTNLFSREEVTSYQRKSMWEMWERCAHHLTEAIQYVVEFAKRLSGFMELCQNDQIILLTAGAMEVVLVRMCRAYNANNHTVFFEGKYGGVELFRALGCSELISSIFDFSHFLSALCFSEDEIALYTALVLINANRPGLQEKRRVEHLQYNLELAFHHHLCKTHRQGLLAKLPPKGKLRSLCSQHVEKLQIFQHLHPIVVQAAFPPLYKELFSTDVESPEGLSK
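Read-out: Photinus luciferase luminescence; inhibitors lower reporter signal. Insect Schneider cells with Gal4-ROR gamma fusion under metallothionein promoter, UAS reporter; 700 uM final copper sulfate induction, 20 hr, ambient temperature.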
ClpP mod – qHTS Assay for Activators of ClpP; ATP-dependent Clp protease proteolytic subunit (Bacillus subtilis (strain 168)), P80244; purified B. subtilis ClpP, FRET peptide cleavage, 20 min; Potency, µM (titrated, usually from 57.5 µM), inactives show at the highest dose activity change, negative = active; 340,000 compounds, 1.9% hits; AID 651965, 2013; active = well fitted falling curve with a large enough effect; inconclusive = small, poorly fitted or top-dose-only effect; inactive = no such curve, though single readings can be large or run the other way; note: the source files actives as falling curves though it sought activators and does not explain the sign; nearly all actives have a fitted effect of over 65% in size
Target sequence (P80244 whole entry, looked up): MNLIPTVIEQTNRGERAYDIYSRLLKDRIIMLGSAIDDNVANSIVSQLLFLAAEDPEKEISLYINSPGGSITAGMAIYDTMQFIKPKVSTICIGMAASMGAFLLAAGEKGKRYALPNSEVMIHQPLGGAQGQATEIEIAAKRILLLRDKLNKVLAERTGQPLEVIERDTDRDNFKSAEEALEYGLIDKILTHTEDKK
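FRET quenching reversal measured ClpP activation: 10 microg/mL B. subtilis ClpP at pH 8 with the FRET-FV decapeptide, read at 430 nm after 320 nm excitation. The 20-min minus 0-min signal was scaled between DMSO/no-enzyme wells and ADEP (5.8 microM final).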
Epigenetic reg – Quantitative High-Throughput Screen for Regulators of Epigenetic Control; murine LDR cells, GFP reporter derepression, 30 h; Potency, µM (titrated, usually from 53.9 µM), without a hit: at the highest dose GFP activation, most hits filed as activators; 280,000 compounds, 0.2% hits; AID 1865, 2009; note: % of control where 0% means no effect; nearly all actives have a fitted effect of over 60% in size
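In this reporter-derepression format, murine cells bearing a silenced integrated CMV-GFP locus incubate with test compound (30 h, 37 C), then are washed and imaged; fluorescent objects of 20–120 um count as induced cells.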
* marks the source's active call; other numbers are inactive results; ? = inconclusive; · = no result given; [ ] = remark or other dose. Unless noted, calls come from the whole dose curve; as a rule, active = well fitted curve in the direction sought with a large enough effect; inconclusive = small, poorly fitted or top-dose-only effect, or another doubt; inactive = no such curve, though single readings can be large; an effect the other way counts as inactive or inconclusive. Potency is the fitted concentration of half-maximal effect.

SMILES	PINK1 expr mod	Sfp PPTase inh	Gal4-VP16 FLuc	RORg inh	ClpP mod	Epigenetic reg
CCn1ccc2c(OCC(=O)NCc3ccc(C)cc3)cccc2c1=O	-1%	·	·	·	-26%	3%
O=C1c2ccc(Br)cc2C(=O)N1c1ccc(Cc2ccncc2)cc1	0%	-11%	14µM*	?	·	2%
O=C(Cc1ccccc1)N/N=C/C=C/c1ccccc1[N+](=O)[O-]	4%	12%	?	15%	·	-1%
Cc1onc(-c2ccccc2Cl)c1C(=O)NNC(=O)c1ccc(F)cc1	1%	2%	-7%	-10%	·	·
CCOc1ccc2nc(NCCNC(=O)c3cc(OC)c(OC)c(OC)c3)c(C#N)cc2c1	3%	-3%	-11%	5%	-6%	·
COC(=O)c1[nH]c2ccc(Cl)cc2c1NC(=O)Oc1ccccc1	0%	-18%	2%	0%	10µM*	0%
O=c1[nH]c2cc3c(cc2cc1C(c1nnnn1C1CCCCC1)N1CCSCC1)OCCO3 (stereo unspecified)	2%[38.3 µM]	-13%	-2%	30%	35µM*	0%
Cc1cc(C)n2c(-c3ccccc3Cl)nnc2n1	1%	31%	-11%	-1%	28µM*	-1%
O=C(Cc1ccccc1)Nc1nnc(-c2cccc([N+](=O)[O-])c2)s1	0%	-10%	-1%	6%	32µM*	0%
COc1ccc(C(=O)NCc2ccc3c(c2)CCN3C(=O)c2cccc(C)c2)cc1OC	0%	·	·	·	14%	-1%
O=C1c2ccccc2NC2(CCCCC2)N1N=C1CCCCC1	-1%	21%	0%	17%	18µM*	-1%
CC(C)c1ccc(N=C2NN=C(c3cccs3)CS2)cc1	?	6%	?	13µM*	·	5%
COc1ccc(C(=O)Oc2coc(CSc3nnc(NC(=O)c4cccs4)s3)cc2=O)cc1	5%	1%	-14%	-15%	28µM*	-3%
O=C(NC(=S)NCC1CCCO1)c1ccc([N+](=O)[O-])cc1 (stereo unspecified)	1%	-23%	-93%	13µM*	-1%	4%
CN1CCc2nc(SCC(=O)Nc3ccc(OC(F)(F)F)cc3)c(C#N)c(-c3cccs3)c2C1	2%	50µM*	-6%	2%	2%	2%
CC(=O)C[n+]1cccc(Br)c1	0%	·	·	·	0%	·
CCOc1cc(N(CC)CC)ccc1/C=C(/C#N)c1nc2ccccc2[nH]1	8%	3%	3%	-7%	0%	7.9µM*
CC(C)(COP(=O)(O)OP(=O)(O)OC[C@H]1O[C@@H](n2cnc3c(N)ncnc32)[C@H](O)[C@@H]1OP(=O)(O)O)C(O)C(=O)NCCC(=O)NCCS (stereo partly specified)	·	40µM*	-12%	11%	·	·
Nc1c(C(=O)Nc2ccccc2)c2nc3ccccc3nc2n1CCCN1CCOCC1	-2%	-18%	?	11µM*	·	2%
Cc1ccccc1OCC(=O)Nc1nc2ccccc2[nH]1	1%	11%	?	7.1µM*	-17%	-3%
COc1ccc(-n2nc3c(c2NC(=O)COc2ccccc2)CS(=O)(=O)C3)cc1	0%	21%	-8%	-3%	0%	·
Cc1ccc(/C=N\Nc2nc3ccc(Cl)cc3[nH]2)o1	-2%	3%	13µM*	6.3µM*	-1%	-1%
COc1ccc(CN2CCOc3ccc(C(O)c4cccnc4)cc3C2)c(F)c1 (stereo unspecified)	-1%	·	·	·	·	·
O=C(COc1ccccc1-c1nc(-c2ccccc2)no1)Nc1ccccc1[N+](=O)[O-]	0%	·	·	·	1%	16%
COC(=O)c1cc(OC)c(OC)cc1NC(=O)CN1CCCCC1	8%[38.3 µM]	8%	3%	5%	-16%	-2%
SMILES	PINK1 expr mod	Sfp PPTase inh	Gal4-VP16 FLuc	RORg inh	ClpP mod	Epigenetic reg
Cc1cc(C)c(C)c(S(=O)(=O)Nc2ccccc2C(=O)NCCCn2ccnc2)c1C	0%	12%	1%	-39%	35µM*	-1%
COc1cccc(-n2c(-c3ccco3)nc3c(cnn3-c3ccc(C)cc3)c2=O)c1	1%	·	·	·	-30%	0%
COc1cc(Cl)c(C)cc1NC(=O)c1cccc(OC)c1OC	2%	4%	0%	23%	·	-1%
C=C1c2cccc(OC)c2O[C@H](C(=O)OCC)[C@@H]1CCC(C)C	·	-1%	4%	36%	·	1%
COc1ccc(C(=O)CSc2nc3ccccc3n2CC(=O)c2ccccc2)cc1	3%[38.3 µM]	22%	-4%	-10%	0%	-2%
Cc1[nH]nc(-c2ccc(OCc3cnn(-c4ccccc4)c3)c(C)c2O)c1Oc1ccccc1	-1%	23%	?	7.9µM*	1%	10%
CCC1=NN(C(=O)Cc2ccc(OC)cc2)C(O)(C(F)(F)F)C1 (stereo unspecified)	-2%[38.3 µM]	5%	?	11µM*	-1%	-1%
Cc1cc(C)n(CCc2nc(-c3ccc(C)o3)cs2)n1	-1%	8.9µM*	11µM*	?	-1%	2%
COc1ccc(/C=N/n2c(N)nc3ccccc32)cc1OC	9%	-11%	?	13µM*	-2%	-1%
CC(=O)NC(NC(=S)Nc1ccc(N=Nc2ccccc2C)cc1C)C(Cl)(Cl)Cl (stereo unspecified)	4%	-5%	3%	23%	-1%	2%
CC(=O)Nc1ccc(C)cc1	0%	·	-26%	-12%	-21%	·
CC(=O)Oc1ccc(N2C(=O)C3C4C=CC(O4)C3C2=O)cc1 (stereo unspecified)	2%[38.3 µM]	35µM*	?	?	-1%	-2%
O=C(O)CC(NS(=O)(=O)c1ccc(Br)s1)c1ccccc1 (stereo unspecified)	0%	·	·	·	0%	0%
COc1ccc(NC(=O)NCc2cccnc2)c(OC)c1	-1%	3%	-3%	1%	-1%	·
Cc1ccc(S(=O)(=O)CC(CN2CCCCC2)N2CCCCC2)cc1 (stereo unspecified)	-3%	14%	-19%	2.8µM*	·	1%
CCN(Cc1ccncc1)Cc1ccc2c(c1)CN(C(=O)c1ccc(OC)cc1)CCO2	-1%	·	·	·	·	·
Cc1ccc(N2CC(C(=O)Nc3nc4ccc(S(C)(=O)=O)cc4s3)CC2=O)cc1 (stereo unspecified)	0%	45µM*	5%	11%	1%	·
